Results published in the supplement of paper PMC10849652.
Of roughly 8,800 targets only a part is listed; those with a hit were picked by preference. About 0.5% of all pairs of compound and target were hits.

Assays:
Experiment in all cases: log2 fold change, soluble protein after heating vs DMSO (PISA); higher = thermal stabilisation; K562 lysate, 10 uM; active = over 0.2 and 3.5 SD of the protein, either way, in both replicates (recomputed)
lapatinib = compound: CS(=O)(=O)CCNCc1ccc(-c2ccc3ncnc(Nc4ccc(OCc5cccc(F)c5)c(Cl)c4)c3c2)o1 [lapatinib]
Procedure, shortened: (§1)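 K562 pellets were dounce-homogenised in PBS pH 7.4 containing 1 mM MgCl2, and the crude extract, at 1 mg/mL protein, was exposed to 10 μM compound for 30 min. Aliquots were heated for 3 min across 48°C-58°C, pooled, brought to 0.5% NP-40 at 4°C and spun at 21,000xg for 90 min, with the supernatant taken as soluble protein. TMTpro 16plex LC-MS/MS with equalised channel sums quantified that protein. Values are log-two fold changes in thermal stability relative to solvent controls, taken from duplicates.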

pictilisib = compound: CS(=O)(=O)N1CCN(Cc2cc3nc(-c4cccc5[nH]ncc45)nc(N4CCOCC4)c3s2)CC1 [pictilisib]
Procedure, shortened: as §1

crizotinib = compound: C[C@@H](Oc1cc(-c2cnn(C3CCNCC3)c2)cnc1N)c1c(Cl)ccc(F)c1Cl [crizotinib]
Procedure, shortened: as §1

[1] = compound: C[C@H](C1=CC=C(C=C1)C(=O)NC2=C3C=CNC3=NC=C2)N
Procedure, shortened: as §1

duvelisib = compound: C[C@H](Nc1ncnc2nc[nH]c12)c1cc2cccc(Cl)c2c(=O)n1-c1ccccc1 [duvelisib]
Procedure, shortened: as §1

gandotinib = compound: Cc1cc(Nc2cc(CN3CCOCC3)c3nc(C)c(Cc4ccc(Cl)cc4F)n3n2)n[nH]1 [gandotinib]
Procedure, shortened: as §1

tozasertib = compound: Cc1cc(Nc2cc(N3CCN(C)CC3)nc(Sc3ccc(NC(=O)C4CC4)cc3)n2)n[nH]1 [tozasertib]
Procedure, shortened: as §1

doramapimod = compound: Cc1ccc(-n2nc(C(C)(C)C)cc2NC(=O)Nc2ccc(OCCN3CCOCC3)c3ccccc23)cc1 [doramapimod]
Procedure, shortened: as §1

bafetinib = compound: Cc1ccc(NC(=O)c2ccc(CN3CC[C@H](N(C)C)C3)c(C(F)(F)F)c2)cc1Nc1nccc(-c2cncnc2)n1 [bafetinib]
Procedure, shortened: as §1

[2] = compound: Cc1cccc(CC(=O)N2CCc3c2ccc(-c2cn(C)c4ncnc(N)c24)c3F)n1
Procedure, shortened: as §1

nilotinib = compound: Cc1cn(-c2cc(NC(=O)c3ccc(C)c(Nc4nccc(-c5cccnc5)n4)c3)cc(C(F)(F)F)c2)cn1 [nilotinib]
Procedure, shortened: as §1

[3] = compound: Cc1nc(Nc2n[nH]c3c2CN(C(=O)N[C@H](CN(C)C)c2ccccc2)C3(C)C)c2sccc2n1
Procedure, shortened: as §1

dasatinib = compound: Cc1nc(Nc2ncc(C(=O)Nc3c(C)cccc3Cl)s2)cc(N2CCN(CCO)CC2)n1 [dasatinib]
Procedure, shortened: as §1

[4] = compound: Cc1ncc(-c2ccnc(Nc3ccc(S(C)(=O)=O)cc3)n2)n1C(C)C
Procedure, shortened: as §1

[5] = compound: Cn1cc(-c2ccc3c(c2)CCN3C(=O)Cc2cccc(C(F)(F)F)c2)c2c(N)ncnc21
Procedure, shortened: as §1

quisinostat = compound: Cn1cc(CNCC2CCN(c3ncc(C(=O)NO)cn3)CC2)c2ccccc21 [quisinostat]
Procedure, shortened: as §1

tipifarnib = compound: Cn1cncc1[C@@](N)(c1ccc(Cl)cc1)c1ccc2c(c1)c(-c1cccc(Cl)c1)cc(=O)n2C [tipifarnib]
Procedure, shortened: as §1

[6] = compound: NC(=O)Nc1cc(-c2cccc(F)c2)sc1C(=O)N[C@H]1CCCNC1
Procedure, shortened: as §1

[7] = compound: NC(=O)c1cnc(N[C@@H]2CCCC[C@@H]2N)nc1Nc1cccc(-n2nccn2)c1
Procedure, shortened: as §1

[8] = compound: NC1(c2ccc(-c3nc4ccn5c(=O)[nH]nc5c4cc3-c3ccccc3)cc2)CCC1
Procedure, shortened: as §1

Measured: log2 fold change

SEC16A isoform 5 (UniProt O15027)
UniProt O15027, sequence (O15027 whole entry, looked up): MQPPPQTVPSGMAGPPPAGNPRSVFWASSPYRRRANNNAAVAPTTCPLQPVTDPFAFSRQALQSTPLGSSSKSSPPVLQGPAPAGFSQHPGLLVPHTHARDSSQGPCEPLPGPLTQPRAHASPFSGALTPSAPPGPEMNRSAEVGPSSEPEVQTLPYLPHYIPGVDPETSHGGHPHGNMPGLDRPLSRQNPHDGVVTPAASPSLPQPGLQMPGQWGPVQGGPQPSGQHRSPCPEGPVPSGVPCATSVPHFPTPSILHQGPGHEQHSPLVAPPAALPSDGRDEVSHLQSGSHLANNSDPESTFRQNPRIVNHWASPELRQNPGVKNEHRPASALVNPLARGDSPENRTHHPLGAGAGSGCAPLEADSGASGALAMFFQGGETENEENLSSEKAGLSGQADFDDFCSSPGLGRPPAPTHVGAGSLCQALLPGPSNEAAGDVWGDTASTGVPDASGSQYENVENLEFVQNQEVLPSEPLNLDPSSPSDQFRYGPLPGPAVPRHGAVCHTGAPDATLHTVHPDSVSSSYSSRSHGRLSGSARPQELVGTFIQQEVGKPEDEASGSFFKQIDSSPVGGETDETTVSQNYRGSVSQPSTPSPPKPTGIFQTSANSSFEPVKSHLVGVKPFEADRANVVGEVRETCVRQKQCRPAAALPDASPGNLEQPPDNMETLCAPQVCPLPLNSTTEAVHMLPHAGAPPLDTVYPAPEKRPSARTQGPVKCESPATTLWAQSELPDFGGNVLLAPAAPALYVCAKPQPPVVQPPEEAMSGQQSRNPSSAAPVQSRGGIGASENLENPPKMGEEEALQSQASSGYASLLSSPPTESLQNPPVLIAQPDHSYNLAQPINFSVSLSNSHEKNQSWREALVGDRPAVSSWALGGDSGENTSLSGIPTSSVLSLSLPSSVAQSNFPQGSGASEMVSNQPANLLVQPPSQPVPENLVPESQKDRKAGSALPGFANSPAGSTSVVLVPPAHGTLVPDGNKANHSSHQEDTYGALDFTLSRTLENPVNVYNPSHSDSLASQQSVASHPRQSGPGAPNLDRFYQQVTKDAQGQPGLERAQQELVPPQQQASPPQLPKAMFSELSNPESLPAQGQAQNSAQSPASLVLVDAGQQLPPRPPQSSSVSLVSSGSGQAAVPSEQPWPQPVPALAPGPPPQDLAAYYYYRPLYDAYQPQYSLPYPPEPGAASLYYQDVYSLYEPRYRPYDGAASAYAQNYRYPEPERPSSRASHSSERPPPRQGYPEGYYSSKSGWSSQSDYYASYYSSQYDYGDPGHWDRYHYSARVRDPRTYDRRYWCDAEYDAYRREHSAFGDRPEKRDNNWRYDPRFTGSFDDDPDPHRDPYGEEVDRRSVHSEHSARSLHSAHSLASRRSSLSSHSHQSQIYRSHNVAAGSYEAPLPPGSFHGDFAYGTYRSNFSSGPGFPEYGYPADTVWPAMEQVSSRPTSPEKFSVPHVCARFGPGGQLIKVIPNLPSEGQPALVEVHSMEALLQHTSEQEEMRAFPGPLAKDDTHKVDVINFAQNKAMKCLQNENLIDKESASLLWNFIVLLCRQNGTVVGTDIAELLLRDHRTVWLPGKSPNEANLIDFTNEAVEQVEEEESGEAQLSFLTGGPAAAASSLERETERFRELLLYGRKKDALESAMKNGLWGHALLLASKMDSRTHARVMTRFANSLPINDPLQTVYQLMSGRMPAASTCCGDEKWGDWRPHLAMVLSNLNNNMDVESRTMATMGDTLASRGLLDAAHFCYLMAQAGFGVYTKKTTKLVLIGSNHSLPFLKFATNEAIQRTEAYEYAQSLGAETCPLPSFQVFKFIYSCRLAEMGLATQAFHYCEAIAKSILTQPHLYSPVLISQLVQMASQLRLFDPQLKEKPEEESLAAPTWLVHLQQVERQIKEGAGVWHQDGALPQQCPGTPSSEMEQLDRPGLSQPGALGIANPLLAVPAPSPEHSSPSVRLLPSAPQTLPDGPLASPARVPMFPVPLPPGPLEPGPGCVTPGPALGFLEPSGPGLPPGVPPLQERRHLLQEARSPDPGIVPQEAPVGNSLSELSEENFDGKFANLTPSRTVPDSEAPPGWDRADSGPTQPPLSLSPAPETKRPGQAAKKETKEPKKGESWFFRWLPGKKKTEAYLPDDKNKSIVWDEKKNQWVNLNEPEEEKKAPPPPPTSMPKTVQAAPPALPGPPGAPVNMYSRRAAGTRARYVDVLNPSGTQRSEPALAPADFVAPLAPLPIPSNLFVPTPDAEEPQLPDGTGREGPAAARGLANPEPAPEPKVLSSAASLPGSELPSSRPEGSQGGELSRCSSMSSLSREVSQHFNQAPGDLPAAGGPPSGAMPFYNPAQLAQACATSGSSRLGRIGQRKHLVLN
inactive: lapatinib -0.019 | pictilisib -0.044 | crizotinib 0.018 | [1] -0.039 | duvelisib -0.013 | gandotinib -0.014 | tozasertib -0.001 | doramapimod -0.002 | bafetinib 0.031 | [2] 0.029 | nilotinib -0.119 | [3] 0.008 | dasatinib -0.007 | [4] 0.006 | [5] -0.002 | quisinostat -0.054 | tipifarnib -0.036 | [6] 0.032 | [7] 0.004 | [8] -0.011

SCO1 (UniProt O75880)
UniProt O75880, sequence (O75880 whole entry, looked up): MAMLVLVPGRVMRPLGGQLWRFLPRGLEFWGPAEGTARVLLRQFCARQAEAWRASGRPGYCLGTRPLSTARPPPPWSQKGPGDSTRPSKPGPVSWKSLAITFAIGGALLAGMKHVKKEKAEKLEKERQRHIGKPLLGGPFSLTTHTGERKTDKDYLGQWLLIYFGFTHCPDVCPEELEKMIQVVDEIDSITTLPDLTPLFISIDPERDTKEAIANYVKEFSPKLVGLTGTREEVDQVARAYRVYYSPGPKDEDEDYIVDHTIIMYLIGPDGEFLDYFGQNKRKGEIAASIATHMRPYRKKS
inactive: lapatinib 0.021 | pictilisib -0.046 | crizotinib -0.046 | [1] -0.022 | duvelisib -0.014 | gandotinib 0.047 | tozasertib 0.01 | doramapimod 0.026 | bafetinib 0.048 | [2] 0.073 | nilotinib 0.046 | [3] 0.029 | dasatinib 0.001 | [4] -0.095 | [5] 0 | quisinostat -0.13 | tipifarnib -0.108 | [6] -0.033 | [7] 0.029 | [8] 0.001

RAC2 (UniProt P15153)
inactive: lapatinib -0.057 | pictilisib 0.016 | crizotinib -0.018 | [1] -0.05 | duvelisib -0.026 | gandotinib -0.025 | tozasertib -0.062 | doramapimod -0.014 | bafetinib -0.042 | [2] 0.031 | nilotinib -0.025 | [3] -0.076 | dasatinib -0.068 | [4] 0.015 | [5] -0.093 | quisinostat 0.021 | tipifarnib 0 | [6] 0.001 | [7] 0.04 | [8] 0.017

RRM1 (UniProt P23921)
inactive: lapatinib 0.003 | pictilisib 0.01 | crizotinib -0.025 | [1] -0.004 | duvelisib -0.052 | gandotinib -0.028 | tozasertib -0.036 | doramapimod -0.017 | bafetinib -0.018 | [2] 0.001 | nilotinib -0.003 | [3] 0.008 | dasatinib -0.026 | [4] 0.001 | [5] 0.016 | quisinostat -0.018 | tipifarnib 0.007 | [6] 0.016 | [7] -0.002 | [8] -0.038

RHAG (UniProt Q02094)
active: [1] -0.381
inactive: lapatinib -0.046 | pictilisib -0.002 | crizotinib -0.038 | duvelisib 0.113 | gandotinib 0.07 | tozasertib 0.05 | doramapimod 0.032 | bafetinib 0.004 | [2] 0.184 | nilotinib 0.041 | [3] -0.013 | dasatinib -0.029 | [4] -0.016 | [5] -0.06 | quisinostat -0.142 | tipifarnib 0.011 | [6] 0.011 | [7] -0.024 | [8] -0.002

RMC1 (UniProt Q96DM3)
UniProt Q96DM3, sequence (Q96DM3 whole entry, looked up): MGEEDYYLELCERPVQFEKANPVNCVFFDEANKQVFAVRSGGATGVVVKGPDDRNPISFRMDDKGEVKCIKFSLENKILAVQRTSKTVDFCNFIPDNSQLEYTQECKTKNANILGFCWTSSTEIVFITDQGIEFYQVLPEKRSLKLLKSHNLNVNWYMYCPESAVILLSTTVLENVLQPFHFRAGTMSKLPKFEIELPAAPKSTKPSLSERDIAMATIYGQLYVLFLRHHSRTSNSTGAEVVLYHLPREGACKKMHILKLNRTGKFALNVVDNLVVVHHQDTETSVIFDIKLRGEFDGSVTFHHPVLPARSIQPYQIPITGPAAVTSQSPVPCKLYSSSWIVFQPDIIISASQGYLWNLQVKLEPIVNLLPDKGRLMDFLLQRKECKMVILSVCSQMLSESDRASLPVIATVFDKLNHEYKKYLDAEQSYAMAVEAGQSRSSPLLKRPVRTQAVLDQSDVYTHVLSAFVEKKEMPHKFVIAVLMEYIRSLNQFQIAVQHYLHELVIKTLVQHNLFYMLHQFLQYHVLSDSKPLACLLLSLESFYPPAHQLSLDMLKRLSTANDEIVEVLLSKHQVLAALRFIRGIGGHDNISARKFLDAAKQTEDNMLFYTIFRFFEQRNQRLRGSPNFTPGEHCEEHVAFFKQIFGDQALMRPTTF
inactive: lapatinib -0.036 | pictilisib -0.011 | crizotinib -0.013 | [1] -0.029 | duvelisib 0.024 | gandotinib -0.051 | tozasertib -0.056 | doramapimod 0.012 | bafetinib -0.062 | [2] 0.035 | nilotinib 0.027 | [3] 0.005 | dasatinib 0.008 | [4] -0.002 | [5] 0.003 | quisinostat -0.02 | tipifarnib -0.057 | [6] 0.035 | [7] -0.007 | [8] 0.036

RPTOR (UniProt Q8N122)
inactive: lapatinib -0.001 | pictilisib -0.024 | crizotinib -0.056 | [1] -0.044 | duvelisib -0.024 | gandotinib -0.097 | tozasertib 0.019 | doramapimod 0.025 | bafetinib -0.057 | [2] 0.009 | nilotinib -0.005 | [3] -0.035 | dasatinib -0.041 | [4] -0.016 | [5] 0.011 | quisinostat -0.057 | tipifarnib 0.014 | [6] 0.047 | [7] 0.006 | [8] -0.041

SCCPDH (UniProt Q8NBX0)
active: gandotinib 0.869
inactive: lapatinib 0.108 | pictilisib 0.006 | crizotinib 0.394 | [1] -0.179 | duvelisib 0.195 | tozasertib -0.052 | doramapimod -0.102 | bafetinib -0.015 | [2] 0.034 | nilotinib 0.12 | [3] -0.002 | dasatinib 0.058 | [4] 0.151 | [5] -0.019 | quisinostat -0.058 | tipifarnib 0.049 | [6] -0.217 | [7] -0.081 | [8] 0.022

S100A11 (UniProt P31949)
inactive: lapatinib 0.105 | pictilisib 0.006 | crizotinib 0.02 | [1] 0.097 | duvelisib 0.052 | gandotinib -0.042 | tozasertib -0.043 | doramapimod 0.003 | bafetinib -0.039 | [2] -0.032 | nilotinib 0.067 | [3] 0.007 | dasatinib 0.013 | [4] 0.056 | [5] -0.02 | quisinostat 0.05 | tipifarnib 0.041 | [6] -0.033 | [7] 0 | [8] -0.006

RPS6KA1 (UniProt Q15418)
UniProt Q15418, sequence (Q15418 whole entry, looked up): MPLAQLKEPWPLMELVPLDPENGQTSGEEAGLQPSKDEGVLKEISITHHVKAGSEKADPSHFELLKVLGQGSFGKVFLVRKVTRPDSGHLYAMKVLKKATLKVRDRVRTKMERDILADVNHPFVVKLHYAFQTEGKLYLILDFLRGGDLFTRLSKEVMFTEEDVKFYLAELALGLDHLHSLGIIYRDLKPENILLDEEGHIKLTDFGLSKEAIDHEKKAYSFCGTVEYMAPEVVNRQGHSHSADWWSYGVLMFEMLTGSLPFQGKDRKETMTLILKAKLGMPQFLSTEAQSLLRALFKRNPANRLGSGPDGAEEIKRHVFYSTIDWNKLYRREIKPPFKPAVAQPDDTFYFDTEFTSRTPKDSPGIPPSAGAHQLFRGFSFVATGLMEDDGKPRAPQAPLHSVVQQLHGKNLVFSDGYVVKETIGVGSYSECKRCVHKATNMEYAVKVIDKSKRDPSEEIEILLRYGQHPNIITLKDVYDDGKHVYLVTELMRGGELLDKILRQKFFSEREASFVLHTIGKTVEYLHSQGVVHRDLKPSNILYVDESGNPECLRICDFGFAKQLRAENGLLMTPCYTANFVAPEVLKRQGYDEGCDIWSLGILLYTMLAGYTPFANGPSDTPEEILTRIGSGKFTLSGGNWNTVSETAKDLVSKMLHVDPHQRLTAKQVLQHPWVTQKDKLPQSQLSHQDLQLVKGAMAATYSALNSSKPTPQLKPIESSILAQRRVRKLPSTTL
inactive: lapatinib -0.067 | pictilisib 0.08 | crizotinib -0.043 | [1] 0.007 | duvelisib 0.008 | gandotinib 0.05 | tozasertib 0.165 | doramapimod -0.039 | bafetinib -0.135 | [2] -0.172 | nilotinib -0.037 | [3] 0.204 | dasatinib -0.113 | [4] 0.078 | [5] 0.031 | quisinostat -0.045 | tipifarnib 0.002 | [6] 0.256 | [7] 0.093 | [8] -0.028

SAR1A (UniProt Q9NR31)
inactive: lapatinib 0.101 | pictilisib 0.191 | crizotinib -0.056 | [1] 0.033 | duvelisib 0.002 | gandotinib 0.341 | tozasertib 0.027 | bafetinib -0.022 | [2] 0.156 | nilotinib 0.145 | [3] 0.164 | dasatinib 0.017 | [4] -0.009 | [5] 0.01 | quisinostat 0.095 | tipifarnib -0.172 | [6] -0.055 | [7] -0.154 | [8] -0.045
active: doramapimod 0.504

RFC5 (UniProt P40937)
inactive: lapatinib 0.007 | pictilisib -0.058 | crizotinib -0.056 | [1] -0.047 | duvelisib 0.016 | gandotinib -0.068 | tozasertib 0.018 | doramapimod 0.026 | bafetinib -0.039 | [2] 0.018 | nilotinib 0.005 | [3] 0.001 | dasatinib -0.06 | [4] -0.005 | [5] 0.025 | quisinostat -0.078 | tipifarnib -0.023 | [6] 0.074 | [7] 0.025 | [8] -0.02

RAE1 (UniProt P78406)
UniProt P78406, sequence (P78406 whole entry, looked up): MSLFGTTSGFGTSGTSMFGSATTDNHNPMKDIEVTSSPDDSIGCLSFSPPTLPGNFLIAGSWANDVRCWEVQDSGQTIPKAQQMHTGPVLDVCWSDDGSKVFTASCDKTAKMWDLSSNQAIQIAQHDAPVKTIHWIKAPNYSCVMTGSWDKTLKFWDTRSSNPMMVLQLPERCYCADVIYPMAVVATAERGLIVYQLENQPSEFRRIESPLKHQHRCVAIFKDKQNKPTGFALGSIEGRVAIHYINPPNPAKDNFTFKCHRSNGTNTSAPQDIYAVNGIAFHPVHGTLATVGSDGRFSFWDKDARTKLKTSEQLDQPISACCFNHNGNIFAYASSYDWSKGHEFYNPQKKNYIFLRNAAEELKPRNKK
inactive: lapatinib 0.055 | pictilisib 0.003 | crizotinib 0.05 | [1] -0.158 | duvelisib -0.063 | gandotinib 0.031 | tozasertib -0.071 | doramapimod -0.032 | bafetinib 0.235 | [2] 0.111 | nilotinib -0.093 | [3] 0.042 | dasatinib 0.002 | [4] 0.012 | [5] 0.033 | quisinostat 0.038 | tipifarnib -0.053 | [6] 0.026 | [7] 0.024 | [8] 0.015

RNF168 (UniProt Q8IYW5)
UniProt Q8IYW5, sequence (Q8IYW5 whole entry, looked up): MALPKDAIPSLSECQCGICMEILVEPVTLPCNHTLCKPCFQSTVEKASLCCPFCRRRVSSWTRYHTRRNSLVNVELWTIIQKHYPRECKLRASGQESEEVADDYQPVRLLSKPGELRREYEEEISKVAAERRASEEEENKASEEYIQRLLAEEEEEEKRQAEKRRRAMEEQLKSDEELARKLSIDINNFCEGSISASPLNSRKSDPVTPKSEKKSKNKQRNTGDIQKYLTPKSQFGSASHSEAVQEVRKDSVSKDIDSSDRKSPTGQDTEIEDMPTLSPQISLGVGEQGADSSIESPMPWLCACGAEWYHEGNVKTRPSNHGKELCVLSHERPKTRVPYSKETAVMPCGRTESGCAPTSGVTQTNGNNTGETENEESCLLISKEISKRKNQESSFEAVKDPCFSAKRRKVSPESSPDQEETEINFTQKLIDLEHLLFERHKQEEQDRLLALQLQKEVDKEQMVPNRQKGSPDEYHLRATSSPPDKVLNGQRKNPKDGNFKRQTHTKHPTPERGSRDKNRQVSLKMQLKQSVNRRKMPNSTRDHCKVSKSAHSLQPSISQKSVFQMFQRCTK
inactive: lapatinib -0.034 | pictilisib 0.063 | crizotinib 0.027 | [1] -0.015 | duvelisib 0.037 | gandotinib 0.002 | tozasertib -0.088 | doramapimod -0.008 | bafetinib -0.212 | [2] -0.036 | nilotinib 0.144 | [3] 0.085 | dasatinib 0.064 | [4] -0.186 | [5] 0.006 | quisinostat -0.019 | tipifarnib 0.016 | [6] -0.009 | [7] -0.02 | [8] 0.018

RPL31 (UniProt P62899)
inactive: lapatinib -0.01 | pictilisib 0.009 | crizotinib 0.016 | [1] -0.006 | duvelisib 0.004 | gandotinib 0.005 | tozasertib -0.006 | doramapimod -0.041 | bafetinib -0.023 | [2] 0.029 | nilotinib 0.007 | [3] -0.034 | dasatinib 0.046 | [4] -0.036 | [5] -0.038 | quisinostat 0.043 | tipifarnib 0.021 | [6] -0.004 | [7] -0.018 | [8] 0.005

RPL27 (UniProt P61353)
inactive: lapatinib -0.04 | pictilisib 0.008 | crizotinib 0.013 | duvelisib 0.012 | gandotinib -0.098 | tozasertib 0.01 | doramapimod -0.034 | bafetinib -0.033 | [2] -0.118 | nilotinib 0.022 | [3] -0.029 | dasatinib -0.049 | [4] 0.01 | [5] 0 | quisinostat 0.054 | tipifarnib -0.01 | [6] -0.017 | [7] -0.023 | [8] 0.012
active: [1] 0.411
